# PubChem BioAssay (NCATS)
# Records with an inconclusive call do not appear. Entries that show only a call come without a potency. Calls of active or inactive are those of the source. Calls follow the shape of the dose curve; as a rule, active = well fitted cell-killing curve with a large enough effect; inconclusive = small, poorly fitted or top-dose-only effect; inactive = no such curve, though single readings can be large or run the other way.
# Test: qHTS of pediatric cancer cell lines to identify multiple opportunities for drug repurposing: Primary screen for SK-N-MC cells (AID 1347093)
# Conditions: SK-N-MC viability, CellTiter-Glo luminescence, 48 h; series mostly up to 46 µM
# Method in brief: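 Metabolically active cells were quantified by ATP-dependent luminescence (CellTiter-Glo, 15 min at room temperature) following 48 h treatment. Cells had been plated at 500-1,000 per well and settled for 5 h beforehand.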
# Potency is read from the fitted curve at half-maximal effect.
row,SMILES,Potency
1,CCCCCC(=O)O[C@]1(C(C)=O)CC[C@H]2[C@@H]3CCC4=CC(=O)CC[C@]4(C)[C@H]3CC[C@@]21C,13.3 µM (active)
2,CC(C)OC(=O)c1cc2c(OCC(O)CNC(C)(C)C)cccc2[nH]1 (stereo not given),inactive
3,CCN1CCN(C(=O)N[C@@H](C(=O)N[C@@H]2C(=O)N3[C@@H]2SC(C)(C)[C@H]3C(=O)O)c2ccccc2)C(=O)C1=O,inactive
4,CN(C)C(=O)CNC(=O)Cc1ccccc1,inactive
5,Cc1sccc1Br,inactive
6,COc1ccc2c(c1)c(CC(=O)OC/C=C(\C)CC/C=C(\C)CCC=C(C)C)c(C)n2C(=O)c1ccc(Cl)cc1,inactive
7,COc1ccc(/C(C)=C/C(=O)O)c(OC)c1,inactive
8,Cc1cc(CCCOc2c(C)cc(-c3noc(C(F)(F)F)n3)cc2C)on1,inactive
9,CCc1cccc2c(CCO)c[nH]c12,inactive
10,COC(=O)[C@H]1[C@H]2C[C@@H]3c4[nH]c5cc(OC)ccc5c4CCN3C[C@H]2C[C@@H](OC(=O)/C=C/c2ccc(O)c(OC)c2)[C@@H]1OC,5.96 µM (active)
11,COc1ccc2c(c1)CCCC2=O,inactive
12,OCc1c[nH]c2ccccc12,21.7 µM (active)
13,CCn1ccc(NS(=O)(=O)c2ccc(N)cc2)nc1=O,inactive
14,COc1cc(OC)nc(O[C@H](C(=O)O)C(OC)(c2ccccc2)c2ccccc2)n1,inactive
15,CCC(=O)O[C@]1(C(=O)COC)[C@@H](C)C[C@H]2[C@@H]3CCC4=CC(=O)C=C[C@]4(C)C3(F)[C@@H](O)C[C@@]21C (stereo not given in full),inactive
16,Cc1cccc(OCC(O)CNC(C)(C)C)c1C (stereo not given),inactive
17,CC[C@@H]([C@H](C)O)n1ncn(-c2ccc(N3CCN(c4ccc(OC[C@@H]5CO[C@@](Cn6cncn6)(c6ccc(F)cc6F)C5)cc4)CC3)cc2)c1=O,11.9 µM (active)
18,CC(CC(C#N)(c1ccccc1)C(C)C)N(C)C (stereo not given),inactive
19,CC(NN)c1ccccc1 (stereo not given),inactive
20,CCCCC(CC)CNC(=O)CC(C)OC(=O)CCC(=O)O (stereo not given),inactive
21,Cn1c(=O)c2c(ncn2CC(=O)O)n(C)c1=O,inactive
22,Cc1ccc(C(C)OC(=O)C2(C)CCC(C(=O)O)C2(C)C)cc1 (stereo not given),inactive
23,C[C@@]12CCC[C@H]1[C@@H]1CC[C@H]3C[C@@H](O)CC[C@]3(C)[C@H]1CC2,inactive
24,C[C@H](CN1CCCC1)C(=O)c1ccc(C(F)(F)F)cc1,inactive
25,CC[N+]1(CC)CCC(=C(c2ccccc2)c2ccccc2)C1C (stereo not given),18.8 µM (active)
26,COc1ccc2cc(C=O)ccc2c1,inactive
27,C/C(=C(/OCCOc1ccc(Cl)cc1)c1ccc(Cl)cc1Cl)n1ccnc1,21.1 µM (active)
28,COc1cc(C(=O)OC(COCCC(C)C)CN2CCOCC2)cc(OC)c1OC (stereo not given),inactive
29,CC(=O)O[C@@H]1C(=O)O[C@@H]2[C@H]1OC(=O)[C@@H]2OC(C)=O,3.76 µM (active)
30,CC1CCCCN1CCCOC(=O)c1ccc(OC2CCCCC2)cc1 (stereo not given),inactive
